This is part of a sample that, as a whole, favours compounds with a hit. Of some 79,000 tested, about 15% had one in any assay. A number with no mark means an inactive call. Active and inactive are the calls of the source. Cut-off read from the data, not from the text of the source: active = growth inhibition above about 70%; inactive = the rest.
Assays:
[1] = NCI Yeast Anticancer Drug Screen. Data for the rad50 strain (AID 155);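 note: 0% = growth of vehicle-only cultures of the same strain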; settings: S. cerevisiae rad50 strain growth inhibition, active compounds read high
Procedure, shortened: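 Genetically altered yeast (DNA repair pathway); compound treatment; growth inhibition vs vehicle ctrl.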

[2] = NCI Yeast Anticancer Drug Screen. Data for the mec2-1 strain (AID 157); settings: S. cerevisiae mec2-1 strain, active compounds read high
Procedure, shortened: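 Readout is yeast growth inhibition, normalised to vehicle-treated controls, in the mec2-1 strain exposed to compound.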

[3] = NCI Yeast Anticancer Drug Screen. Data for the sgs1 mgt1 strain (AID 161);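 note: 0% = growth of cultures given vehicle only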; settings: S. cerevisiae sgs1 mgt1 strain, active compounds read high
Procedure, shortened: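 Growth of a repair-deficient yeast mutant was monitored after compound treatment and expressed as inhibition relative to vehicle-treated cultures.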

[4] = NCI Yeast Anticancer Drug Screen. Data for the cln2 rad14 strain (AID 165);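 note: 0% = growth equal to vehicle treated cultures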; settings: S. cerevisiae cln2 rad14 strain, active compounds read high
Procedure, shortened: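 Relative to vehicle controls, growth inhibition of compound-treated cln2 rad14 yeast was recorded.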

[5] = NCI Yeast Anticancer Drug Screen. Data for the bub3 strain (AID 167); settings: S. cerevisiae bub3 mutant strain, active compounds read high
Procedure, shortened: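 Yeast carrying a defined mutation is treated with each compound, and growth is compared with that of vehicle-exposed cells to give inhibition.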

[6] = NCI Yeast Anticancer Drug Screen. Data for the mlh1 rad18 strain (AID 175); settings: S. cerevisiae mlh1 rad18 strain growth inhibition, active compounds read high
Procedure, shortened: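 Test agents were incubated with a yeast strain of defined genotype (DNA damage repair defect). Inhibition of growth was derived by comparison with vehicle-exposed cultures.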

[7] = at 5.0 µM (retest, dose inferred, filed as 0.5)
[8] = at 50.0 µM (retest, dose inferred, filed as 5.0)

| Structure (SMILES) | growth inhibition [1, 7] | growth inhibition [1, 8] | growth inhibition ([1]; at 50.0 µM) | growth inhibition [2, 7] | growth inhibition [2, 8] | growth inhibition ([2]; at 50.0 µM) | growth inhibition [3, 7] | growth inhibition [3, 8] | growth inhibition ([3]; at 50.0 µM) | growth inhibition [4, 7] | growth inhibition [4, 8] | growth inhibition ([4]; at 50.0 µM) | growth inhibition [5, 7] | growth inhibition [5, 8] | growth inhibition ([5]; at 50.0 µM) | growth inhibition [6, 7] | growth inhibition [6, 8] | growth inhibition ([6]; at 50.0 µM) |
| --- | --- | --- | --- | --- | --- | --- | --- | --- | --- | --- | --- | --- | --- | --- | --- | --- | --- | --- |
| CCCCCCCCN(CCCCCCCC)CC(O)c1cc(-c2ccc(OC)cc2)nc2cc(Cl)ccc12 (configuration not stated) | -2% | 81% (active) | 42.5% | 8% | 86% (active) | 92.5% (active) | 17% | 85% (active) | 48.6% | 8% | 76% (active) | 84% (active) | 12% | 85% (active) | 75.7% (active) | 7% | 84% (active) | 89% (active) |
| CC(=O)N[C@H]1CC[C@H]2[C@@H]3CCC4=CC(=O)CC[C@]4(C)[C@H]3CC[C@]12C | 5% | 94% (active) | 33.2% | -11% | 95% (active) | 94.5% (active) | 10% | -10% | 94.2% (active) | -8% | 97% (active) | 79.5% (active) | -1% | 97% (active) | 98% (active) | -4% | 95% (active) | 93.8% (active) |
| C/C=C/C/C=C/CCC(=O)C1OC1C(N)=O (configuration not stated) | 98% (active) | 99% (active) | 92.3% (active) | 99% (active) | 99% (active) | 93.3% (active) | 99% (active) | 99% (active) | 93.3% (active) | 98% (active) | 99% (active) | 91.4% (active) | 99% (active) | 98% (active) | 91.8% (active) | 99% (active) | 99% (active) | 91.8% (active) |
| CC1(C)/C=C/C2=Nc3cc(Br)c(Br)c(Br)c3C23CC(=O)N3/C=C(\Cl)c2nc(Br)[nH]c21 (configuration not stated) | 22% | 97% (active) | 92% (active) | 15% | 96% (active) | 93.8% (active) | 32% | 98% (active) | 93.8% (active) | 29% | 98% (active) | 91.7% (active) | 12% | 98% (active) | 93% (active) | -11% | 98% (active) | 92.5% (active) |
| CC(=O)OCC1OC(n2c(O)c(N=NC(N)=S)c3ccc([N+](=O)[O-])cc32)C(OC(C)=O)C1OC(C)=O (configuration not stated) | 12% | 95% (active) | 96.5% (active) | 5% | 47% | 34.6% | -9% | 72% (active) | 71.5% (active) | -33% | 23% | -1.15% | 6% | 34% | 53.3% | -1% | 68% | 61.3% |
| C=CCCCCCCCCC(=O)OCC=C | 0% | 4% | -2.1% | 6% | 3% | -18.1% | 4% | 9% | 16.4% | 0% | 0% | 26.6% | -3% | -4% | 10.9% | -2% | -1% | 9.2% |
| CCOC(=O)CC1(C)C(=O)CCCC1=O | 3% | -2% | -3.7% | -2% | -2% | 2% | 0% | 0% | 3.65% | 0% | -2% | -27.5% | -5% | -2% | -6.7% | -3% | -156% | -1% |
| CCOc1ccc(N=NS(=O)(=O)O)cc1 | -8% | 14% | 61.1% | -11% | -23% | -5.45% | -12% | -24% | -6.5% | -29% | -88% | 15% | -7% | -13% | -23.1% | -2% | -5% | 9.4% |
| CCOC(=O)Cn1c(=O)c2nc(SC)sc2n(-c2ccc(C)cc2)c1=S | -3% | -1% | -4.9% | -1% | -10% | -6.25% | 0% | 6% | 27.1% | 14% | 17% | 34% | 1% | 9% | -10.4% | 2% | 12% | -19% |
| O=C1OC(c2ccccc2)(c2ccccc2)Cc2ccccc21 | -4% | 20% | 94% (active) | -9% | -4% | 96% (active) | -7% | -16% | 91% (active) | -4% | 7% | 91.3% (active) | -27% | -13% | 90.8% (active) | -21% | 8% | 94.8% (active) |
| CC(=O)OCCCCCCCCCCCCCCO | -1% | 98% (active) | 50% | 0% | 99% (active) | -15.1% | -4% | 99% (active) | -1.2% | -3% | 98% (active) | -33.1% | 1% | 99% (active) | 43% | -2% | 98% (active) | 4.25% |
| CCC(=O)Oc1c(Cl)cc(Cl)c(Cl)c1Cl | 4% | 56% | 43.4% | 6% | 59% | 14.2% | 2% | 79% (active) | 48.1% | -3% | 30% | 5.45% | -3% | 54% | 14.2% | 16% | 90% (active) | 74.3% (active) |
| O=C1OC(=O)C2C1C1C(c3ccccc3)=C(c3ccccc3)C2(O)C2C(=O)OC(=O)C12 (configuration not stated) | 25% | 25% | 76.2% (active) | 7% | 7% | 81% (active) | 16% | 16% | 69.7% | 17% | 17% | 52.5% | 4% | 4% | 74% (active) | 18% | 18% | 29.7% |
| O=C(Cc1c[nH]c2ccccc12)N/N=C/c1ccc(Cl)cc1[N+](=O)[O-] | -5% | 73% (active) | 39.8% | 1% | 88% (active) | 20.4% | -4% | 94% (active) | 36.6% | -5% | 89% (active) | 38.8% | -3% | 93% (active) | 19.5% | 13% | 90% (active) | 66.7% |
| O=C1C(Cl)=C(Cl)C(=O)c2cc(Cl)c(Cl)cc21 | 82% (active) | 99% (active) | 83.9% (active) | 89% (active) | 99% (active) | 84% (active) | 65% | 99% (active) | 97.1% (active) | 86% (active) | 97% (active) | 88.2% (active) | 98% (active) | 98% (active) | 93.5% (active) | 60% | 97% (active) | 87.8% (active) |
| COC1=CC(=O)c2ncccc2C1=O | 13% | 92% (active) | 91.8% (active) | 6% | 83% (active) | 78.5% (active) | 8% | 81% (active) | 84.8% (active) | -3% | 93% (active) | 89.2% (active) | 2% | 81% (active) | 46.6% | 9% | 93% (active) | 95.1% (active) |
| O=[N+]([O-])c1ccc(C2=Nn3c(nnc3-c3ccc(Cl)cc3)SC2)o1 | 19% | 83% (active) | 66.5% | 10% | 44% | 37.7% | 29% | 73% (active) | 62.1% | -2% | 94% (active) | 65.5% | 12% | 93% (active) | 55.9% | 30% | 91% (active) | 79.3% (active) |
| CCOC(=O)C(C)(C)C | 0% | 29% | 15.8% | 3% | 16% | -8.2% | 2% | 12% | 14.4% | 0% | 11% | 25.6% | 2% | 29% | 73% (active) | 3% | 16% | 23.3% |
| Cc1cc2c(cc1S(=O)(=O)O)C1C(C3C2C2(Cl)C(Cl)=C(Cl)C3(Cl)C2(Cl)Cl)C2(Cl)C(Cl)=C(Cl)C1(Cl)C2(Cl)Cl (configuration not stated) | 1% | 69% | 82.4% (active) | -14% | 72% (active) | 74.4% (active) | 27% | 87% (active) | 86.8% (active) | 33% | 84% (active) | 60.7% | -15% | 82% (active) | 70.8% (active) | -20% | 87% (active) | 79.2% (active) |

From PubChem BioAssay (NCI)
